Assay outcomes as filed in PubChem BioAssay.
USP28 block: inhibitors of human USP28 deubiquitinase; purified USP28, Ub-rhodamine cleavage fluorescence, 30 min; Ubiquitin carboxyl-terminal hydrolase 28 (Homo sapiens), Q96RU2; 47,000 compounds, 3% hits; inhibition, % at 25 µM; AID 1645857, 2021
USP30 inh: inhibitors of human USP30 deubiquitinase; AID 1645860, 2021; purified USP30, Ub-rhodamine cleavage fluorescence; inhibition, % at 25 µM; Ubiquitin carboxyl-terminal hydrolase 30 (Homo sapiens), Q70CQ3; 47,000 compounds, 5.3% hits
USP8 block: inhibitors of human USP8 deubiquitinase | Ubiquitin carboxyl-terminal hydrolase 8 (Homo sapiens), P40818 | purified USP8, Ub-rhodamine cleavage fluorescence, 30 min | inhibition, % at 20 µM | 47,000 compounds, 4.2% hits | AID 1645853, 2021
USP10 inh: inhibitors of human USP10 deubiquitinase. inhibition, % at 20 µM. 47,000 compounds, 1.1% hits. purified USP10, Ub-rhodamine fluorescence, 60 min
USP17 block: inhibitors of human USP17 deubiquitinase | Ubiquitin carboxyl-terminal hydrolase 17-like protein 5 (Homo sapiens), A8MUK1 | purified USP17, Ub-rhodamine cleavage fluorescence, 3 h | inhibition, % at 50 µM | 47,000 compounds, 6.5% hits | AID 1645855, 2021
Target sequence (A8MUK1 whole entry, looked up): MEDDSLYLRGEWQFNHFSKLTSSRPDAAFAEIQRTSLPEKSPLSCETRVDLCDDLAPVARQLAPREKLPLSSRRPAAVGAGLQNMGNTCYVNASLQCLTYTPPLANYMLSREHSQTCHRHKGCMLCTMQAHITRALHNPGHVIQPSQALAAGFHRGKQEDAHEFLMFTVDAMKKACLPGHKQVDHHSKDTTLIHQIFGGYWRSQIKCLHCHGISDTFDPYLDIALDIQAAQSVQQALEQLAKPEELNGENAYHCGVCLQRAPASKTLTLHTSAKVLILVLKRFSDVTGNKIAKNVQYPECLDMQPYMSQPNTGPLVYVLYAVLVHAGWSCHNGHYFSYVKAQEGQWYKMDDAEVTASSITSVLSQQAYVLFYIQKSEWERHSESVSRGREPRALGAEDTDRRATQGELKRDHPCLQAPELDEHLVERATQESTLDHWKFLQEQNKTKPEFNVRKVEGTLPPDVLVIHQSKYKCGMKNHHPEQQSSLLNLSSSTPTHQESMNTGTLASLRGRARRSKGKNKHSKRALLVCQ
Starred values were filed as active, the others as inactive; i = inactive; x = no result given. Hits are enriched below; roughly 14% of the tested compounds scored in any of these assays. Cut-off read from the data, not from the text of the source: active = inhibition above about 30%; inactive = the rest.

SMILES	USP28 block	USP30 inh	USP8 block	USP10 inh	USP17 block
CCN1C(SCc2ccccc2F)=NS(=O)(=O)c2ccccc21	74*	25	13	-14	11
CN(Cc1ccccc1)C(=O)c1ccc(CNS(=O)(=O)c2ccc(F)cc2)cc1	9	21	11	3	3
COc1ccc(CNC(=O)CN2C(=O)C3CCCC3=Nc3ccccc32)cc1 (centres undefined)	14	33*	83*	20	22
O=C(Nc1cccc(S(=O)(=O)N2CCCC2)c1)c1ccc(N2CCOCC2)c([N+](=O)[O-])c1	41*	23	0	4	8
O=C(NCc1cc2ccccc2[nH]1)c1ccc(COc2ccc(Br)cc2)cc1	18	-58	55*	-10	9
O=C(COc1ccc2c3c(c(=O)oc2c1)CCC3)Nc1ccccc1N1CCOCC1	-10	-16	0	0	0
CC(C)(CC(=O)O)CC(=O)N1CCCN(c2nc3ccc(Cl)cc3s2)CC1	13	15	22	-7	11
Cc1c(C(=O)N=CN(C)C)sc(C#N)c1-c1ccccc1	7	32*	1	-2	18
Cc1ccc2nc(CCc3ccc(NS(=O)(=O)c4ccc(F)c(F)c4)cc3)[nH]c2c1	31*	3	9	9	1
O=C(Nc1ccc2nc3n(c(=O)c2c1)CCCC3)c1ccccc1F	15	9	11	3	2
Cc1ccc(NC(=O)c2nnn(CC(=O)Nc3cccc(C)c3C)c2N)cc1C	27	38*	72*	36*	27
CC(=O)Nc1cc(-c2cnn(C)c2)cn2c(-c3cnn(C)c3)cnc12	-37	-184	2	-10	-4
Cc1nn(-c2ccc(-c3ccccc3)nn2)c(C)c1S(=O)(=O)NC(C)C	8	21	-27	6	37*
O=C(NCCc1cccc(F)c1)c1nc2c(s1)CCCN2C(=O)C1CC1	37*	12	-61	1	-9
O=C(Nc1c2c(nn1-c1ccc(F)cc1)CS(=O)(=O)C2)C1(c2ccc(Cl)cc2)CCCC1	13	22	13	6	12
CSc1ccc(CNC(=O)Cn2nc(C)c3c(C)n(-c4ccccc4)nc3c2=O)cc1	9	10	89*	46*	40*
COc1ccc(CCNC(=O)[C@H](C)NC(=O)c2cc3c([nH]c4ccccc43)c(C)n2)cc1	9	-159	-98	-5	34*
N#Cc1c(-c2ccco2)ccn2nc(-c3ccc(Cl)cc3Cl)nc12	-11	-46	43*	-4	46*
CC(C)C(=O)Nc1ccc(N2CCN(Cc3ccc(F)cc3)C2=O)nc1	23	18	29	-3	62*
COc1ccc(Cl)cc1NC(=O)c1nccnc1-c1nc2ccccc2s1	-7	-20	-2	0	-1
COc1ccc2cc(C(=O)COC(=O)CCc3ccc(S(=O)(=O)N4CCCCC4)cc3)ccc2c1	3	-27	-6	-2	28
Cc1cc(=O)oc2cc(OCC(=O)N3CCC4(O)CCCCC4C3)ccc12 (centres undefined)	0	0	0	0	8
CC1(C)c2[nH]c3ccccc3c2C[C@@H]2C(=O)N(C3CCCCC3)CC(=O)N21	12	13	31*	7	12
Cn1c(COc2cccc3cccnc23)nnc1SCC(N)=O	-13	-20	2	0	-8
Cc1c(C(=O)Nc2cccc(F)c2)nnn1-c1cccc2c1CCN(S(C)(=O)=O)C2	8	0	9	3	-1
SMILES	USP28 block	USP30 inh	USP8 block	USP10 inh	USP17 block
CCC(=O)Nc1ccc(-c2nc(Cn3cc(C)cn3)c(C)o2)cc1	55*	-29	-4	1	-7
CCOc1ccc(CCNC(=O)c2cc3c(s2)CS(=O)(=O)C3)cc1OCC	39*	6	21	-5	x
Cc1cccc(C(=O)N2CC(C(=O)NCCc3ccncc3)C3(CCOCC3)C2)c1 (centres undefined)	-121	-5	1	0	4
O=C(Nc1ccc(F)c(F)c1)c1nc2ccccc2nc1N1CCCC1	-36	-158	6	-3	-18
CCN(c1ccc(OC)cc1)S(=O)(=O)N1CCCC(C(=O)NCc2ccc(Cl)cc2)C1 (centres undefined)	0	-4	-8	-3	-8
C=C1C(=O)O[C@@H]2C(=O)O[C@@H](CCCCCCCC)[C@H]12	-2	8	9	7	14
CC1CCN(Cc2nnc(-c3cn(CC(=O)NC4CCCCC4)c4ccccc34)o2)CC1	5	60*	8	9	35*
Cc1ccc(CNc2nc(N)c([N+](=O)[O-])c(NCc3ccccc3)n2)cc1	12	29	-11	5	10
Nc1c(C(=O)NCCc2ccccc2)nnn1-c1ccc(F)cc1	3	9	5	5	61*
COc1ccc(CNC(=O)C2(c3ccc(Cl)cc3)CCCC2)cc1	-8	-20	0	-2	-15
O=S(=O)(c1cccc(-c2nnc(-c3ccc(Cl)cc3)o2)c1)N1CCCC1	-1	-5	-37	2	-9
Cc1ccc(C2=NC3(CCN(C(=O)Nc4cccc(C)c4)CC3)NC2=O)cc1	-28	28	17	3	4
COc1ccc(N(C)S(=O)(=O)c2cccc(C(=O)OCC(=O)N(Cc3ccccc3)C(C)C)c2)cc1	13	30*	22	8	14
Cc1cccc(NC(=O)c2ccc(N3C(=O)C(C)CS3(=O)=O)cc2)c1 (centres undefined)	x	x	0	-3	15
O=C1CC(c2noc(-c3ccccn3)n2)CN1CCc1ccccc1 (centres undefined)	-2	-11	0	1	x
CC1=C(C(=O)Nc2c(C)cc(C)cc2C)C2(CCC(C)CC2)OC1=O (centres undefined)	-8	-14	-10	-1	34*
Cc1cccc(NC(=O)c2ccc(N3CCCC3)nn2)n1	11	5	-6	-2	-3
O=C(Nc1cc(F)ccc1F)c1ccn(COc2ccc(F)c(Cl)c2)n1	19	70*	23	6	46*
O=C(NCC1CCCO1)c1cc(Nc2cccc(C(F)(F)F)c2)nc2ccccc12 (centres undefined)	1	0	-6	4	1
CCN(CCCNC(=O)CCc1nnc2n(Cc3ccc(C)cc3)c(=O)c3ccccc3n12)c1cccc(C)c1	14	24	6	-1	6
c1ccc(-c2cc(-c3nnc4c5ccccc5cnn34)[nH]n2)cc1	-7	7	1	3	47*
CC1=CC2=NC(=O)/C(=C\c3cn(Cc4ccc5c(c4)OCO5)c4ccccc34)C(=N)N2O1	-204	i	-172	-6	-161
